PubChem BioAssay (NCATS)
“And” between values parts separate entries of the source, which are not always exact repeats. Equal entries are not always repeated. Inconclusive results are not listed. A number with no mark means an inactive call. The source made the active and inactive calls. Calls come from the whole dose curve; as a rule, active = well fitted cell-killing curve with a large enough effect; inconclusive = small, poorly fitted or top-dose-only effect, or effect the other way; inactive = no such curve, though single readings can be large or run the other way.

Assay: Viability qHTS for spleen associated tyrosine kinase inhibitor (SYKi) drug resistant MV4-11 cells (AID 1963824); note: nearly all actives have a fitted effect of over 35% in size
Details: SYKi-resistant MV4-11 viability, CellTiter-Glo, 72 h; series mostly up to 45 µM; viability, % of control: at the top concentration
Excerpt: Department of Medicine, Hematology/Oncology
University Hospital Frankfurt, Germany.
Trials have shown promising clinical activity of the selective SYK inhibitor entospletinib in patients with high expressing HOXA9/MEIS1 acute leukemias. As the development of resistance mechanisms is a common problem in the use of targeted drugs, we performed a chemical library screen to identify drug sensitivities in SYK inhibitor resistant AML cells. […] Glucocorticoids are potent immunosuppressants which work in part by inhibiting the transcription of cytokine genes.
Described herein is a viability screen to look for activity in the SYK inhibitor drug resistant cell line against four NCATS compound libraries (MIPE 5.0, NPC, NPACT, and Kinase) totaling 11372 compounds. Active hits were reacquired for confirmation and further secondary assay testing.
SEQUENCE No. (e.g., 1, 2, 3, etc.); […] (e.g., Cells, Incubation, Reagent, etc.); VALUE; DESCRIPTION.
1; Media; 2uL; white, solid-bottom Corning assay plate.
2; Compounds; 23nL; Echo acoustic dispenser.
3; Cell; 5uL; 500 cells per well.
4: Incubation; 72hr; 37 C, 5% CO2, 95% humidity.
5; Reagent; 3uL; CellTiter-Glo reagent (Promega).
6; Incubation; 10min; room temperature.
7; Detection; Luminescence; ViewLux plate reader (PerkinElmer).
NOTES (numbers refer to Sequence numbers above
1. Quantitative high-throughput screening (qHTS) of small molecule compounds was conducted on drug resistant SYKi MV4-11 cell line.
2. Twenty-three nanoliter of small molecule compounds were added to each assay plates using the Echo acoustic dispenser (Beckman Coulter).
3. Cells were seeded into the assay plates at a final density of 500 cells in 5uL of media per well using the Multidrop Combi dispenser.
4. Plates were covered with stainless steel gasketed lids and incubated for 72 hours at standard cell culture conditions.
5. Viability was assessed by adding 3uL of CellTiter-Glo detection reagent (Promega).
6. Plates were covered with gasket lids and incubated for 10 minutes at room temperature.
7. Luminescence was measured on a ViewLux plate reader (PerkinElmer).
Potency is the fitted concentration of half-maximal effect.

Structure (SMILES)	Potency	viability, % of control
NC(=O)c1cccc(-c2cc(Nc3ccc(OC(F)(F)F)cc3)ncn2)c1	9.2 µM (active) and 5.9 µM (active)	–
COC(=O)C12C(=O)C(C)=C(O)C1(C)C(C)=CC1C3(CO)CCC(O)C(C)(C)C3CCC12C (stereo not given)	–	75% [at 17.3 µM]
CC(C)c1c2cc(-c3ccnc(NC4CCC(NC5CCOCC5)CC4)n3)ccc2nn1C (stereo not given)	116 nM (active) and 83.3 nM (active)	–
CC1(C)CC[C@]2(C(=O)O)[C@H](O)C[C@]3(C)C(=CCC4[C@@]5(C)CC[C@H](O[C@@H]6OC[C@@H](O)[C@H](O)[C@H]6O)[C@@](C)(C(=O)O)C5CC[C@]43C)[C@@H]2C1 (stereo not given in full)	–	108% [at 17.3 µM]
Cc1cc2nc3ccc(=[N+](C)C)cc-3sc2cc1N	1.68 µM (active)	–
N#CCC(C1CCCC1)n1cc(-c2ncnc3[nH]ccc23)cn1 (stereo not given)	10.3 µM (active)	–
NS(=O)(=O)c1cc2c(cc1Cl)NCNS2(=O)=O	–	96%
CC1(C)O[C@@H]2[C@@H](CO[C@@]3(COS(N)(=O)=O)OC(C)(C)O[C@@H]23)O1	–	89.3%
CC(=O)OC1C(O)CC2(C)C(CCC3(C)C2CC=C2C4C5(CCC(CO[C@@H]6O[C@H](CO)[C@@H](O)[C@H](O)[C@H]6O)(OC5=O)C4(C)O)C(O)CC23C)C1(C)C (stereo not given in full)	–	68.8% [at 17.3 µM]
CCCCOC(=O)CCCCCCCCC(=O)OCCCC	–	90.2%
O=C1CC[C@@H](C(=O)O)N1	–	102%
NCCOCCOCCNC(=O)Cc1ccc(Nc2nc(NCc3ccc(F)cc3)nc(NCC3CCCCC3)n2)cc1	4.61 µM (active)	–
CN1c2ccccc2C(=O)N2CCC3c4ccccc4NC3C21 (stereo not given)	1.8 µM (active)	–
O=C(OC[C@H]1O[C@H](O[C@H]2CO[C@H](CO)[C@@H](O)[C@@H]2O)[C@H](O)[C@@H](O)[C@H]1O)c1ccccc1	–	75.6% [at 17.3 µM]
C=C1C(OC(C)=O)[C@@]23CCC4[C@](C)(C(=O)O)CCC[C@@]4(C)[C@]2(O)CC[C@H]1C3 (stereo not given in full)	–	80.2%
O=C(Nc1cccc(C(F)(F)F)c1)Nc1ccc(Br)cc1-c1nn[nH]n1	–	80%
CO[C@@H]1[C@]2(O)C(=O)N3/C=C\C(C)(C)c4[nH]c5ccccc5c4/C=C\3C(=O)N2[C@]23[C@H](CO)C(C)(C)N2c2ccccc2[C@]13O	–	84.1% [at 17.3 µM]
CC(C)C(=O)Nc1cccc(C2CN3CCSC3=N2)c1 (stereo not given)	–	64.5%
Oc1ccc2ccccc2c1SSc1c(O)ccc2ccccc12	5.25 µM (active) and 9.2 µM (active)	–
CS(=O)(=O)N1CCN(Cc2cc3nc(-c4cccc5[nH]ncc45)nc(N4CCOCC4)c3s2)CC1	461 nM (active) and 2.09 µM (active)	–

Structure (SMILES)	Potency	viability, % of control
CC[C@@]1(O)C(=O)OCc2c1cc1n(c2=O)Cc2cc3cc(O)ccc3nc2-1	0.0186 µM (active)	–
CCOC(=O)C1=CCCCC1S(=O)(=O)Nc1ccc(F)cc1Cl (stereo not given)	16.6 µM (active)	–
CCCCOC(=O)NC(=O)C1c2ccccc2Oc2ccccc21	–	101%
O=S(=O)(O)NC1CCCCC1	–	89.4%
CC[C@H](C)/C=C(C)/C=C/C1=CC2=C(Cl)C(=O)[C@](C)(O)[C@H](OC(C)=O)[C@H]2CO1	7.18 µM (active)	–
C[C@@H]1O[C@@H](O[C@H]2CC[C@@]3(C)C(CC[C@]4(C)C3CC=C3[C@@H]5CC(C)(C)CC[C@]5(C(=O)O[C@@H]5O[C@H](CO)[C@@H](O)[C@H](O)[C@H]5O)CC[C@]34C)[C@]2(C)CO)[C@H](O)[C@H](O[C@@H]2O[C@H](CO)[C@@H](O)[C@H](O)[C@H]2O)[C@H]1O (stereo not given in full)	3.9 µM (active)	–
C[C@H]1[C@H](C)CC[C@]2(C(=O)O)CC[C@]3(C)C(=CCC4[C@@]5(C)C[C@@H](O)[C@H](O)C(C)(C)C5CC[C@]43C)[C@H]12 (stereo not given in full)	–	54.8% [at 17.3 µM]
COc1cc2nc(N3CCC(N4CCCCC4)CC3)nc(NC3CCCCCC3)c2cc1OC	1.03 µM (active)	–
COc1ccc(CC2NCCc3c2[nH]c2ccc(C)cc32)cc1OC (stereo not given)	7.31 µM (active)	–
CCNCCc1ccc(CN(CC)c2cc(OC)ccc2[C@@H]2CCc3cc(O)ccc3C2)cc1	2.95 µM (active)	–
Cc1ccc(Cl)c(Nc2ccccc2C(=O)O)c1Cl	15 µM (active)	–
Cn1c(=O)c(F)c(Nc2ccc(I)cc2F)c2c(=O)n(CC(O)CO)cnc21 (stereo not given)	0.0259 µM (active)	–
O=C(Cc1ccc(Cl)cc1)Nc1cnccc1C(=O)O	–	96%
OCCn1cc(-c2cnc3nnn(Cc4ccc5ncccc5c4)c3n2)cn1	20.9 µM (active)	–
Cc1ccccc1N1C(=O)c2cc(S(N)(=O)=O)c(Cl)cc2NC1C (stereo not given)	–	88.4%
CC(C)CCC1(O)C(=O)C(C)(C)C(O[C@@H]2O[C@H](CO)[C@@H](O)[C@H](O)[C@H]2O)C(C)(C)C1O (stereo not given in full)	–	92.7% [at 17.3 µM]
C/C(=C/CCC(CO)C1CCC2(C)C3CCC4C(C)(C)C(OC5OC(CO)C(O)C(O)C5O)CC(O)C45CC35CCC12C)COC1OC(CO)C(O)C(O)C1O (stereo not given)	–	72.5% [at 17.3 µM]
CN1C(=O)[C@@H](NC(=O)c2n[nH]c(Cc3ccccc3)n2)COc2ccccc21	–	87.2%
CC(C)(O)CCc1ccc(OCc2cc(-c3cccc(OC(F)F)c3)c3ncccc3c2)cc1	16.6 µM (active)	–
CCCc1cc(=O)[nH]c(=S)[nH]1	inactive	–
